Our source for the growth values is PubChem BioAssay (NCI).

Test systems include SK-MEL-2 melanoma; EKVX NSCLC; SN12C renal; UO-31 renal; TK-10 renal; ACHN renal; CAKI-1 renal; A498 renal; CCRF-CEM leukemia; MOLT-4 leukemia.
Holding throughout (test): NCI-60 one-dose screen, 48 h (100 = growth as untreated, 0 = no growth, -100 = all killed)
Holding throughout (conditions): 10 µM unless noted

Structures are written as SMILES. Several values for one entry are separate records, joined by “and”; a condition that tells them apart may be missing. Equal values may be shown once. This is part of a sample that, as a whole, favours compounds with a hit. Of some 83,000 tested, about 20% had one in any assay.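 Plates (96-well) were seeded with cells, treated with compound at one concentration, and incubated for 48 hours before percent growth was determined.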 Activity calls are given as the source filed them. The calls were made as follows: active = growth percent below 10; inactive = the rest.

For the compound `OCCSc1ccc(Cl)cc1`, the growth is 109% (inactive) and 90.7% (inactive) in the test on SK-MEL-2 melanoma; 100% (inactive) and 89.4% (inactive) in the test on EKVX NSCLC; 104% (inactive) and 93% (inactive) in the test with SN12C renal; 95.9% (inactive) and 85.7% (inactive) in the test on UO-31 renal; 87.7% (inactive) in the test on TK-10 renal; 99.6% (inactive) and 95.1% (inactive) in the test with ACHN renal. Also, the growth was 107% (inactive) and 91.1% (inactive) in the test on CAKI-1 renal; 107% (inactive) and 88.9% (inactive) with A498 renal; 119% (inactive) and 96.7% (inactive) in the test on CCRF-CEM leukemia; 118% (inactive) and 91.7% (inactive) in the test with MOLT-4 leukemia.

Consider `O=C(/C=C/C=C/c1ccc2c(c1)OCO2)N1CCCCC1`, for which the growth with SK-MEL-2 melanoma was 128% (inactive) and 57.5% (inactive); in the test with EKVX NSCLC, 78.9% (inactive) and 95.9% (inactive); in the test on SN12C renal, 97.9% (inactive) and 100% (inactive); in the test on UO-31 renal it was 88.8% (inactive) and 74.4% (inactive); in the test on TK-10 renal, 157% (inactive) and 175% (inactive); in the test with ACHN renal, 106% (inactive). Moreover, the growth with CAKI-1 renal was 92.6% (inactive) and 106% (inactive); in the test on A498 renal, 92.7% (inactive) and 83.6% (inactive); with CCRF-CEM leukemia, 109% (inactive) and 107% (inactive); with MOLT-4 leukemia, 98.3% (inactive) and 84% (inactive).

In the case of `CCOC(=O)C1=CC(=O)CC(C)(C)O1`, the growth with SK-MEL-2 melanoma was 114% (inactive); with EKVX NSCLC, 104% (inactive) and 126% (inactive); in the test on SN12C renal, 110% (inactive) and 102% (inactive); with UO-31 renal it was 92.5% (inactive) and 101% (inactive); in the test on TK-10 renal, 96.1% (inactive) and 107% (inactive); with ACHN renal, 102% (inactive) and 106% (inactive). Moreover, the growth is 99.7% (inactive) and 104% (inactive) in the test on CAKI-1 renal; 108% (inactive) and 105% (inactive) in the test on A498 renal; 90% (inactive) and 104% (inactive) with CCRF-CEM leukemia; -47.2% (active) and 106% (inactive) with MOLT-4 leukemia.

In the case of `COc1ccc2nccc(Cl)c2c1`, the growth in the test with SK-MEL-2 melanoma is 97.4% (inactive); in the test with EKVX NSCLC, 101% (inactive); with SN12C renal, 98.7% (inactive); in the test on UO-31 renal, 91.5% (inactive); in the test on TK-10 renal, 103% (inactive); in the test with ACHN renal it was 106% (inactive). Also, the growth in the test on CAKI-1 renal is 97.3% (inactive); in the test with A498 renal, 95.1% (inactive); in the test on CCRF-CEM leukemia it was 109% (inactive); in the test with MOLT-4 leukemia, 106% (inactive).

Consider `CCN(CC)C(=S)SCCO`, for which the growth with SK-MEL-2 melanoma was 105% (inactive); in the test on EKVX NSCLC it was 106% (inactive); with SN12C renal it was 105% (inactive); in the test with UO-31 renal, 93.8% (inactive); with TK-10 renal, 86% (inactive); with ACHN renal, 111% (inactive). For the same compound, the growth in the test with CAKI-1 renal is 107% (inactive); in the test on A498 renal, 75.6% (inactive); with CCRF-CEM leukemia it was 100% (inactive); in the test with MOLT-4 leukemia, 96.6% (inactive).

As for `CC(C)(C)OC(=O)NCCc1ccc(N)cc1`, the growth in the test on SK-MEL-2 melanoma is 86.1% (inactive); in the test on EKVX NSCLC, 101% (inactive); in the test with SN12C renal, 91.8% (inactive); in the test on UO-31 renal it was 72% (inactive); with TK-10 renal it was 92.7% (inactive); with ACHN renal, 105% (inactive). Also, the growth in the test on CAKI-1 renal is 98.2% (inactive); with A498 renal it was 92.5% (inactive); with CCRF-CEM leukemia it was 85.5% (inactive); in the test on MOLT-4 leukemia it was 92.8% (inactive).

In the case of `Clc1ccc(/C=C/c2ccc3ccccc3n2)cc1`, the growth with SK-MEL-2 melanoma is 10.7% (inactive) and 89.2% (inactive); with EKVX NSCLC, 57.6% (inactive) and 58.7% (inactive) and 66.2% (inactive); in the test on SN12C renal, 43.8% (inactive) and 97.7% (inactive) and 85.7% (inactive); in the test with UO-31 renal it was 69.7% (inactive) and 68.4% (inactive) and 58.1% (inactive); with TK-10 renal, 15.3% (inactive) and 132% (inactive) and 86.7% (inactive); with ACHN renal it was 55.8% (inactive) and 93.3% (inactive) and 83% (inactive). The growth with CAKI-1 renal is 47.7% (inactive) and 68% (inactive) and 84.7% (inactive); in the test on A498 renal, 61% (inactive) and 135% (inactive) and 114% (inactive); in the test with CCRF-CEM leukemia, 8.05% (active) and 97.1% (inactive) and 89.3% (inactive); in the test on MOLT-4 leukemia it was 30.9% (inactive) and 41.9% (inactive) and 76% (inactive).

Regarding `CCOC(=O)c1ccncc1`, the growth is 106% (inactive) with SK-MEL-2 melanoma; 104% (inactive) with EKVX NSCLC; 98.9% (inactive) in the test on SN12C renal; 90.2% (inactive) in the test with UO-31 renal; 99.4% (inactive) with TK-10 renal; 119% (inactive) with ACHN renal. The growth with CAKI-1 renal was 104% (inactive); with A498 renal, 86.8% (inactive); in the test on CCRF-CEM leukemia it was 108% (inactive); in the test on MOLT-4 leukemia, 104% (inactive).

With `OCCS`, the growth was 108% (inactive) in the test on SK-MEL-2 melanoma; 98.8% (inactive) in the test with EKVX NSCLC; 107% (inactive) with SN12C renal; 98% (inactive) with UO-31 renal; 84.7% (inactive) in the test on TK-10 renal; 111% (inactive) in the test on ACHN renal. Moreover, the growth with CAKI-1 renal is 105% (inactive); in the test with A498 renal, 66.4% (inactive); in the test with CCRF-CEM leukemia, 100% (inactive); with MOLT-4 leukemia it was 92.2% (inactive).

With `O=[N+]([O-])c1cccc(N=Cc2ccccc2)c1`, the growth with SK-MEL-2 melanoma was 104% (inactive); with EKVX NSCLC, 102% (inactive); with SN12C renal, 104% (inactive); in the test with UO-31 renal it was 90.8% (inactive); with TK-10 renal it was 94.2% (inactive); in the test with ACHN renal it was 102% (inactive). Also, the growth is 88.1% (inactive) with CAKI-1 renal, 110% (inactive) with A498 renal, 95.7% (inactive) in the test on CCRF-CEM leukemia and 87.4% (inactive) in the test on MOLT-4 leukemia.

In the case of `CCOP(C)(=O)/C(Cc1ccc(OC)c(OC)c1)=N\O` (stereo not given), the growth is 111% (inactive) with SK-MEL-2 melanoma; 98.3% (inactive) in the test on EKVX NSCLC; 103% (inactive) with SN12C renal; 91.2% (inactive) with UO-31 renal; 107% (inactive) in the test on TK-10 renal; 106% (inactive) in the test on ACHN renal. Also, the growth is 103% (inactive) with CAKI-1 renal, 104% (inactive) in the test with A498 renal, 110% (inactive) in the test with CCRF-CEM leukemia and 112% (inactive) in the test on MOLT-4 leukemia.

With `O=C1C=CC(n2cc(F)c(=O)[nH]c2=O)O1` (stereo not given), the growth in the test on SK-MEL-2 melanoma was 109% (inactive); in the test with EKVX NSCLC, 93.3% (inactive); with SN12C renal, 64.4% (inactive); in the test on UO-31 renal it was 63.4% (inactive); in the test with TK-10 renal it was 75.7% (inactive); in the test on ACHN renal, 56.5% (inactive). In addition, the growth in the test with CAKI-1 renal was 46.5% (inactive); with A498 renal, 79.5% (inactive); in the test on CCRF-CEM leukemia, 50.4% (inactive); with MOLT-4 leukemia, 54.4% (inactive).

On to `Cc1ccc(C(=O)c2ccc(C)cc2)cc1`, for which the growth in the test on SK-MEL-2 melanoma is 98.5% (inactive) and 98.1% (inactive); in the test on EKVX NSCLC it was 92.6% (inactive) and 101% (inactive); in the test with SN12C renal, 92.6% (inactive) and 103% (inactive); in the test on UO-31 renal, 76.9% (inactive) and 98.3% (inactive); in the test on TK-10 renal it was 101% (inactive) and 96.5% (inactive); in the test with ACHN renal, 99.8% (inactive) and 107% (inactive). Also, the growth in the test with CAKI-1 renal was 93.4% (inactive); with A498 renal it was 96.4% (inactive) and 111% (inactive); with CCRF-CEM leukemia, 91.6% (inactive) and 93.3% (inactive); in the test with MOLT-4 leukemia, 82.5% (inactive) and 97.8% (inactive).

With `Cc1cnc(N)s1`, the growth in the test with SK-MEL-2 melanoma was 102% (inactive); in the test with EKVX NSCLC, 94.2% (inactive); in the test on SN12C renal, 97.2% (inactive); with UO-31 renal it was 81.6% (inactive); in the test with TK-10 renal, 114% (inactive); in the test on ACHN renal it was 96.2% (inactive). Besides, the growth in the test with CAKI-1 renal is 96.9% (inactive); in the test on A498 renal, 103% (inactive); in the test on CCRF-CEM leukemia it was 99.4% (inactive); with MOLT-4 leukemia it was 103% (inactive).
